According to the supplement of paper PMC10338343:
± gives the standard deviation.

Tested on: MILI (PIWIL2) piRISC loaded with L1MC piRNA (26 nt)
Experiment: pre-steady-state target cleavage rate (min^-1); guide: L1MC piRNA 5'p-UAACUAAAUACUAUGCAAGCUGUAGG; MIWI and MILI are mouse PIWI proteins and EfPiwi is from a freshwater sponge; tags in brackets are library labels; higher = faster piRNA-guided slicing of the target
Conditions: auxiliary factor: 500 nM mouse GTSF1
Procedure, shortened: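 In this Cleave-'n-Seq assay, uncleaved targets were sequenced and normalised to depth and to weakly complementary targets. They came from a transcribed, DNA-blocked target RNA library […] mixed with 1 nM active affinity-purified piRISC carrying one synthetic guide, with or without 500 nM GTSF1 partner protein, in HEPES–potassium acetate buffer at 33 °C for 0–8 or 0–960 min. After three trials were pooled and k3 was capped at 0.0001 min^-1, the pre-steady-state cleavage rate was obtained from a burst-and-steady-state fit.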
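Further: 1 nM active piRISC with 0.1 nM target library at 33 °C single turnover.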

Row | Sequence | pre-steady-state target cleavage rate
1 | UCCUGGAUCAGGAUGCAUAGUAUUUAGUUA | 0.156 ± 0.012
2 | UCCUGGUCAGCUUGCAUAGUAUUUAGUUA | 0.269 ± 0.016
3 | UCCUGCUUCAGCUUGCAUACUAUUUAGUUA | 0.0698 ± 0.01
4 | UCCUCCUACAGCUAGCAUAGUAUUUAGUUA | 0.27 ± 0.019
5 | UCCUGCUACGAGCUUGCAUAGUAUUUAGUUA | 0.217 ± 0.026
6 | UCCUGGAUGAGCUAGCAUAGUAUUUAGUUA | 0.2 ± 0.018
7 | UCCUCCUACAGGUUGCAUAGUAUUUAGUAA | 0.233 ± 0.017
8 | UCCUCCUACAAGCUUGCAUAGUAUUUAGUUA | 0.222 ± 0.016
9 | UCCUGGUACAGCUUGCAUAGUAUUUAGUUC [g2:g24:cont:t1C] | 0.3 ± 0.016
10 | UCCUGGUACAGCAUGCAUACUAUUUAGUUA | 0.139 ± 0.031
11 | UCCUCCUACAUGCUUGCAUAGUAUUUAGUUA | 0.149 ± 0.018
12 | UCCUGGAUCAGCUUGCAUAGUAUUUAGUUA [g2:g22:cont:t1A] | 0.267 ± 0.017
13 | UCCUCCUACAGCUAGCAUACUAUUUAGUUA | 0.0706 ± 0.011
14 | UCCUGCAACAGCUAGCAUAGUAUUUAGUUA | 0.289 ± 0.02
15 | UCCUGGAACAGCUUUGCAUAGUAUUUAGUUA | 0.248 ± 0.016
16 | UCCUGGAACAGCUUGCAUAGUAUAUAGUUA | 0.296 ± 0.029
17 | UCCUGCUACAGCUUGCAUUGUAUUUACUUA | 0.12 ± 0.025
18 | UCCUGGAUGAGCUAGCAUAGUUUUUAGUUA | 0.0185 ± 0.0066
19 | UCCUGCUACUGCUUGCUUAGUAUUUAGUUA | 0.202 ± 0.022
20 | UCCUGCUACAGGUUGCAAAGUAUUUAGUUA | 0.143 ± 0.013

Row | Sequence | pre-steady-state target cleavage rate
21 | UCCUCCAACACCUUGCAUAGUAUUUAGUUA | 0.192 ± 0.022
22 | UCCUGGAUCGCUUGCAUAGUAUUUAGUUA | 0.29 ± 0.012
23 | UCCUGGAACAGCUUGCAAAGUAAUUAGUUA | 0.131 ± 0.018
24 | UCCUGCUACAGCAUGCAUAGUAUUAAGUUA | 0.331 ± 0.043
25 | UCCUGGAUGUGCUUGCAUAGUUUUUAGUUA | 0.0127 ± 0.0066
26 | UCCUGGAUCAGCUUGCAUAGUAUUUGGUUA | 0.245 ± 0.018
27 | UCCUGGAUGAGCUUUGCAUAGUAUUUAGUUA | 0.181 ± 0.013
28 | UCCUGCUACAGCUCGCAUAGUAUUUAGUUA | 0.264 ± 0.015
29 | UCCUGGAUGUGCUUGCAUAGUAUUUAGUAA | 0.246 ± 0.031
30 | UCCUGGAUGUGCUUACAUAGUAUUUAGUUA | 0.122 ± 0.015
31 | UCCUGGAACAGCUAGCUUAGUAUUUAGUUA | 0.186 ± 0.015
32 | UCCUGGUACAGCUUGCAUAGUAUUUAGUGA | 0.129 ± 0.021
33 | UCCUGGUACAGCUUGCAUAGUAUUUAGUA | 0.226 ± 0.031
34 | UCCUGCUACAGCUUGCACAGUAUUUAGUUA | 0.157 ± 0.015
35 | UCCUGGAACAGCUUGCAUAGUAUUUAGUAA | 0.247 ± 0.021
36 | UCCUCCUAGUGCUUGCAUAGUAUUUAGUUA | 0.164 ± 0.018
37 | UCCUUCUACAGCUUGCAUAGUAUUUAGUUA | 0.3 ± 0.015
38 | UCCUGGAACAGCCUGCAUAGUAUUUAGUUA | 0.247 ± 0.012
39 | UCCUGGAACAGCUUGUCAUAGUAUUUAGUUA | 0.2 ± 0.014
40 | UCCUCCAAGAGCUUGCAUAGUAUUUAGUUA | 0.276 ± 0.013
